Screens: PubChem BioAssay, several laboratories
phage Ecoli inh = E. coli growth loss with phage present | growth absorbance | inhibition, % at 11.9 µM | 360,000 tested, 0.26% active; in the data active means inhibition above about 11%
E coli growth-1 = reduces bacterial viability in AddAB counter-screen. E. coli V3065 growth, OD600 absorbance, 18 h. 330,000 tested, 0.27% active. inhibition, % at 11.9 µM. AID 449728;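 active means inhibition above the campaign's mean inhibition across all tested compounds plus 3 SD, cut at about 9.9% in these data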;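 further: uninfected addAB+ strain grown without phage in ampicillin broth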
E coli growth-2 = inhibitors of Escherichia coli growth; OD600, 23 h; hits give low values; AID 1053175; OD600 absorbance (no concentration beside the values); 330,000 tested, 0.21% active;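 active means OD600 absorbance below the run mean of sample wells minus 3.6 SD, in any replicate, cut at about 0.56 in these data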
Tat transport = blocks Tat-dependent protein export in E. coli; E. coli MC4100 TorA-mCherry Tat export, fluorescence; inhibition, % at 10 µM; 340,000 tested, 0.036% active; AID 488895;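 active means mean replicate inhibition at least 50% and at least half of replicates individually reaching 50%; inconclusive means only one of the two criteria met; inactive means neither criterion met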;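 further: exported cargo escapes ClpAP degradation while cytoplasmic cargo is degraded and loses fluorescence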
AddAB inh = less growth of phage-infected E. coli with AddAB | E. coli expressing H. pylori AddAB, absorbance growth | inhibition, % at 11.9 µM | 330,000 tested, 0.29% active; in the data active means inhibition above about 12%
PfHsp90 set2 = inhibits growth of yeast expressing Plasmodium falciparum Hsp90; S. cerevisiae expressing PfHsp90, BacTiter-Glo ATP, 48 h; yeast lacking PDR1 and PDR3 efflux regulators; inhibition, % at 9.4 µM; 310,000 tested, 0.32% active;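 active means every replicate shows inhibition above about 80%, whatever the replicate mean, limit read from the data; inconclusive means mean inhibition reaches the set limit but some replicate falls short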
AddAB conf = confirmation screen: growth loss of phage-infected E. coli expressing H. pylori AddAB. shares compounds with AddAB inh. E. coli V3065 expressing H. pylori AddAB, T4 phage, OD; T4 phage with gene 2 nonsense mutations. inhibition, % at 11.9 µM. 880 tested, 64% active. AID 488942;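 active means mean inhibition above a set limit taken from the earlier primary screen, cut at about 13% in these data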;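 further: higher means less bacterial growth since AddAB block lets phage replicate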
RecBCD counter = reduces growth of phage-infected RecBCD+ E. coli, AddAB inhibitor counter-screen; E. coli V66 + mutant T4 phage, OD growth; 880 tested, 73% active; shares compounds with AddAB inh; inhibition, % at 11.9 µM; AID 488955;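 active means mean inhibition above the mean of solvent-only control wells plus 3 SD, cut at about 4% in these data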;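 further: optical density read after an 18 h incubation at 37 °C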
Bact viability = counter-screen: bacterial growth inhibition; 880 tested, 35% active; inhibition, % at 11.9 µM; shares compounds with AddAB inh; bacterial viability, absorbance (AddAB counterscreen); AID 488956; in the data active means inhibition above about 25%
Each line names hits and unclear results; the compound was inactive in the other large screens (follow-up assays come after a bar, where shown). A selection: hits, their analogues and other compounds. The true share with any hit is near 0.69%.

CCOC(=O)N1CCN(c2cc(=O)n(-c3ccc(C)cc3)c(=O)[nH]2)CC1	E coli growth-1 22, AddAB inh 97 | AddAB conf inactive | RecBCD counter inactive | Bact viability inactive
CCOC(=O)c1ccc(NC(=O)c2nc(S(=O)(=O)Cc3ccccc3)ncc2Cl)cc1	none (no result: E coli growth-2)
COc1ccc(CCc2cc(OC)c(OC)c(OC)c2)cc1	none (no result: E coli growth-1, E coli growth-2, AddAB inh)
CCC[C@@H](CN1CCC[C@H]1CN1C(N)=NC[C@H]1CC(C)C)N1C[C@@H]([C@H](C)CC)N(CCc2ccc(Cl)c(Cl)c2)C1=N	E coli growth-1 16, E coli growth-2 0.078, AddAB inh 13 | AddAB conf inactive | RecBCD counter inactive | Bact viability inactive
Cc1ccc(C=NNC(=O)Cn2nc(C)c([N+](=O)[O-])c2C)o1	none (no result: phage Ecoli inh, E coli growth-1, Tat transport, AddAB inh, PfHsp90 set2)
C[C@H]1c2cccc(O)c2C(O)=C2C(=O)[C@]3(O)C(O)=C(C(N)=O)C(=O)[C@@H](N(C)C)[C@@H]3[C@@H](O)[C@@H]21	E coli growth-1 100, Tat transport 147, AddAB inh 98 (no result: phage Ecoli inh, E coli growth-2) | AddAB conf 101 | RecBCD counter 100 | Bact viability 101
O=C(Nc1ccc(Cl)cc1)Nc1cc([N+](=O)[O-])ccc1F	none
COc1ccccc1C(=O)N/C(=C\c1ccccc1)C(=O)NC(C)C(=O)O (configuration not stated)	E coli growth-1 72, AddAB inh 97 (no result: E coli growth-2) | AddAB conf inactive | RecBCD counter inactive | Bact viability inactive
COc1cc(/C=N\NC(=O)c2ccc(Cn3cc(Br)c([N+](=O)[O-])n3)o2)cc(OC)c1O	E coli growth-1 23, AddAB inh 44 (no result: E coli growth-2) | AddAB conf 52 | RecBCD counter 5.6 | Bact viability 39
Cc1nnsc1C(=O)NN=Cc1cccc(C(F)(F)F)c1	none (no result: phage Ecoli inh, E coli growth-1, Tat transport, AddAB inh, PfHsp90 set2)
CCC[C@@H](CN1CCC[C@H]1CN1C(N)=NC[C@@H]1Cc1ccccc1)N1C[C@@H]([C@H](C)CC)N(CCCC2CCCC2)C1=N	E coli growth-1 22, Tat transport 96, AddAB inh 26 (no result: phage Ecoli inh, E coli growth-2) | AddAB conf 14 | RecBCD counter 13 | Bact viability inactive
O=Cc1ccc(OCc2cccc(C(F)(F)F)c2)cc1O	E coli growth-1 12, AddAB inh 13 | AddAB conf inactive | RecBCD counter 9.5 | Bact viability inactive
CCOC(=O)c1ccc(NC(=O)CSc2ccc(-c3cccnc3)nn2)cc1	AddAB inh 16 (no result: E coli growth-2, PfHsp90 set2) | AddAB conf inactive | RecBCD counter 4.1 | Bact viability inactive
CNC(=O)CON=Cc1ccc(N(C)C)cc1	none (no result: phage Ecoli inh, E coli growth-1, Tat transport, AddAB inh, PfHsp90 set2)
O=C(N/N=C\c1cccc(F)c1)c1ccc(Cn2cc(Br)c([N+](=O)[O-])n2)o1	E coli growth-1 19, AddAB inh 27 (no result: E coli growth-2) | AddAB conf 54 | RecBCD counter 7.7 | Bact viability 41
O=C(Nc1ccc2oc(-c3ccncc3)nc2c1)c1ccc([N+](=O)[O-])o1	E coli growth-1 15, AddAB inh 18 | AddAB conf 89 | RecBCD counter 8.8 | Bact viability inactive
O=C(Nc1nc2ccccc2s1)c1ccc([N+](=O)[O-])o1	none
O=C(Cn1cc(C(=O)c2ccco2)c2ccccc21)Nc1ccccc1F	E coli growth-1 11, AddAB inh 13 | AddAB conf inactive | RecBCD counter 11 | Bact viability inactive
Cn1nc([N+](=O)[O-])c(C(C#N)c2ccccn2)c(Cl)c1=O (configuration not stated)	AddAB inh 13 | AddAB conf 41 | RecBCD counter 6.1 | Bact viability inactive
Cc1ccnc(NC(c2cccnc2)c2ccc3cccnc3c2O)c1 (configuration not stated)	phage Ecoli inh 15, E coli growth-1 12, Tat transport inconclusive, AddAB inh 12 | AddAB conf inactive | RecBCD counter 12 | Bact viability inactive
COC(=O)[C@]1(C)NC(c2ccc(-c3ccc(Cl)c(Cl)c3)c(OC)c2)C2C(=O)N(C)C(=O)C21 (some centres not stated)	none (no result: phage Ecoli inh, E coli growth-1, Tat transport, AddAB inh, PfHsp90 set2)
COc1cnc(-c2ccccn2)nc1Sc1ccccc1	AddAB inh 14 | AddAB conf inactive | RecBCD counter inactive | Bact viability inactive
CCOc1ccc(NC(=O)CCC(=O)N2CCSc3ccccc32)cc1	AddAB inh 19 | AddAB conf inactive | RecBCD counter inactive | Bact viability inactive
O=C(N/N=C\c1ccc2c(c1)OCO2)c1ccc(Cn2cc(Br)c([N+](=O)[O-])n2)o1	E coli growth-1 20, AddAB inh 23 (no result: E coli growth-2) | AddAB conf inactive | RecBCD counter inactive | Bact viability inactive
COc1cccc(/C=N/NC(=O)c2[nH]c(C)c(C(=O)N/N=C/c3cccc(OC)c3O)c2C)c1O	phage Ecoli inh 22, E coli growth-1 28, AddAB inh 28 (no result: E coli growth-2) | AddAB conf 18 | RecBCD counter 21 | Bact viability inactive
COC(=O)CN1C(=O)C2C(c3ccc(C)o3)N3C(=O)CN(Cc4ccccn4)C(=O)[C@@]3(C)C2C1=O (some centres not stated)	none (no result: phage Ecoli inh, E coli growth-1, Tat transport, AddAB inh, PfHsp90 set2)
COc1cc(C=NNC(=O)c2ccc(Cn3cc(Br)c([N+](=O)[O-])n3)o2)cc(OC)c1O	none (no result: phage Ecoli inh, E coli growth-1, Tat transport, AddAB inh, PfHsp90 set2)
O=C(CCN1C(=O)C(=Cc2ccc3c(c2)OCO3)SC1=S)NNC(=O)c1cccnc1	none (no result: phage Ecoli inh, E coli growth-1, Tat transport, AddAB inh, PfHsp90 set2)
COc1ccc(-c2nnc3ccc(SCC(=O)N4CCCCC4)nn23)cc1OC	E coli growth-1 48, AddAB inh 97 | AddAB conf inactive | RecBCD counter inactive | Bact viability inactive
COc1cc(NC(=O)c2cc(C3CC3)on2)c(OC)cc1Cl	E coli growth-1 77, AddAB inh 98 | AddAB conf inactive | RecBCD counter inactive | Bact viability inactive
O=C(N/N=C/c1cc([N+](=O)[O-])ccc1O)c1cccc2cc[nH]c12	E coli growth-1 10, AddAB inh 14 (no result: E coli growth-2) | AddAB conf inactive | RecBCD counter 7.0 | Bact viability inactive
O=C(N/N=C\c1ccc(F)cc1)c1ccc(Cn2cc(Br)c([N+](=O)[O-])n2)o1	E coli growth-1 33, AddAB inh 36 (no result: E coli growth-2) | AddAB conf 54 | RecBCD counter 5.8 | Bact viability 38
Cc1cccc(NC(=O)C23CCC(C)(C(=NO)C2)C3(C)C)c1 (configuration not stated)	none (no result: phage Ecoli inh, E coli growth-1, Tat transport, AddAB inh, PfHsp90 set2)
COc1ccc(-c2nc(Cn3c(SCc4cccc(F)c4)nc4ccncc43)c(C)o2)cc1OC	E coli growth-1 83, AddAB inh 96 | AddAB conf inactive | RecBCD counter inactive | Bact viability inactive
CN1C(=O)C(=NOC(=O)c2cccc3ccccc23)c2ccccc21	none (no result: phage Ecoli inh, E coli growth-1, Tat transport, AddAB inh, PfHsp90 set2)
CCOC1OC(C(N)=O)=CC(c2ccc(Br)cc2)C1CCCO (configuration not stated)	none (no result: phage Ecoli inh, E coli growth-1, Tat transport, AddAB inh, PfHsp90 set2)
